# Source: PubChem (National Center for Advancing Translational Sciences (NCATS))
# CtBP-E1A blk = inhibitors of CtBP/E1A interaction | hit rate 0.49% among 340,000 | AlphaScreen GST-E1A/His-CtBP binding, 1536-well; active compounds read low | activity change, % (test concentration not listed); in the data active = activity change below about -65%; inconclusive = mostly about -30% to -63%
#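 GST-E1A and His-tagged CtBP (125 nM each as 5X stock) were preincubated with pin-transferred compound for 2 h at 37 °C in the dark, then glutathione donor and nickel acceptor beads were added for 1 h before AlphaScreen reading.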
# ATXN viability = reduces viability in counter-screen for ATXN expression inhibitors. Potency, µM (doses to about 56.7 µM), usual class: cytotoxic. hit rate 0.49% among 400,000. S2 cells (HEK-293 line with an ATXN2-luciferase reporter) viability, CellTiter-Fluor protease fluorescence, 24 h; also: nearly all actives have a fitted effect of over 40% in size
# TGFb SMAD3 inh = TGF-b pathway inhibition. hit rate 1.2% among 410,000. HepG2 CAGA-GFP TGF-b/SMAD3 reporter, GFP fluorescence, 18 h; TGF-beta stimulated, 500 pg/mL final. Potency, µM (series often up to 46.1 µM), most hits filed as inhibitors; also: nearly all actives have a fitted effect of over 65% in size
#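 Read-out: total well GFP (ex488/em500-530) summed from mean per-cell fluorescence. Cells: HEPG2 CAGA-GFP, 1% FBS DMEM, 18 h at 37 degrees C with 500 pg/mL final TGF-beta. Unstimulated wells served as the full-inhibition control; stimulated DMSO wells = 0%.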
# HepG2 tox = kills HepG2 cells in TGF-b inhibitor counter-screen | HepG2 CAGA-GFP viability, ATP luminescence, 18 h | Potency, µM (top dose mostly 46.1 µM), most hits filed as cytotoxic | hit rate 0.76% among 410,000
#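 CellTiter-Glo luminescence gave cytotoxicity after 18 hours at 37 degrees C. The cells were HepG2 CAGA-GFP in 1% FBS DMEM, stimulated with 500 pg/mL TGF-beta after compound addition. %Activity was normalised to no-cell wells (complete cell-killing) and DMSO (no toxicity), and curves were fitted and classified.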
# Six1-Eya2 blk = blocks human Six1 binding to Eya2; Q15475+O00167; AlphaScreen GST-Six1/His-Eya2 binding, biochemical; active compounds read low; activity change, % (no concentration beside the values); hit rate 0.56% among 360,000; AID 651725; in the data active = activity change below about -65%; inconclusive = mostly about -30% to -63%
#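 AlphaScreen luminescence read after one hour at 37 °C in darkness. Pin-transferred compounds met GST-Six1 and His-Eya2 protein (5X stock 250 nM/500 nM) plus glutathione donor and Ni-chelate acceptor beads (5X, 50 ug/mL).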
# ATXN2 expr inh = inhibitors of ATXN2 expression. Potency, µM (highest dose often 57 µM), hits mostly inhibitors. hit rate 0.72% among 360,000. HEK-293 ATXN2-luciferase reporter, luminescence, 24 h; also: nearly all actives have a fitted effect of over 55% in size
#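 ATXN2-luciferase reporter cells (luciferase flanked by upstream and downstream ATXN2 gene portions) were treated 24 h at 37 °C with compounds at up to 57 uM. SteadyGlo luminescence gave expression; GF-AFC fluorescence gave viability.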
# A number is an active result; – = inactive; ? = inconclusive; · = not tested or not shown. The list is not random: actives were taken first. Their share in the collection is about 2.8%. Unless noted, calls follow the shape of the dose curve; as a rule, active = well fitted curve in the direction sought with a large enough effect; inconclusive = small, poorly fitted or top-dose-only effect, or another doubt; inactive = no such curve, though single readings can be large; an effect the other way counts as inactive or inconclusive.
SMILES,CtBP-E1A blk,ATXN viability,TGFb SMAD3 inh,HepG2 tox,Six1-Eya2 blk,ATXN2 expr inh
COc1ccc(C)cc1NC(=O)COC(=O)c1c(C)nn(-c2ccccc2)c1C,–,?,–,–,–,22µM
OCCN1CCN(CC(O)COc2ccc(C34CC5CC(CC(C5)C3)C4)cc2)CC1 (configuration not stated),–,–,?,15.8µM,–,–
COc1ccccc1NC(=O)CC(c1ccc(OC(C)C)cc1)c1ccccc1OC (configuration not stated),–,?,–,–,–,–
CCOC(=O)Cn1c(=O)oc2cc(S(=O)(=O)N3CCN(c4ccc(Cl)cc4)CC3)ccc21,·,–,?,–,·,–
COc1ccc(/C=C/c2cc(C(=O)O)c3ccccc3n2)cc1,–,–,–,–,–,2.2µM
O=C(CSc1nc2ccccc2c(=O)[nH]1)Nc1ccc([N+](=O)[O-])cc1,–,–,–,–,–,–
Oc1ccc(/C=N/n2cc(-c3ccccc3)[nH]c2=S)cc1,–,–,–,–,–,–
COc1ccc(OC)c(CN2CCCC(n3cc(C(=O)N4CCCCC4)nn3)C2)c1 (configuration not stated),·,–,·,·,·,·
COc1cccc(-c2cccc(-c3nc(C(=O)NCc4ccc5c(c4)OCO5)cc4c3[C@H](CCO)N(S(=O)C(C)(C)C)C4)c2)c1 (some centres not stated),–,18µM,16µM,–,–,?
Cc1c(/C=N/NC(=O)c2ccc(O)cc2)c2ccccn2c1C(=O)c1ccc(F)cc1,-78,?,–,–,-70,–
Cc1ccc(/C=C/S(=O)(=O)NCC(=O)OCC(=O)Nc2ccc(C(N)=O)cc2)cc1,–,–,–,–,–,–
Oc1ccc(Nc2nc(-c3ccccc3)nc3ccccc23)cc1,–,–,–,–,–,–
Cc1cccnc1NCc1ccc(O)c2ncccc12,-91.1,–,?,–,-90.3,?
CC(=O)N1c2ccccc2CC1C(=O)N1CCN(c2cc(Cl)ccc2C)CC1 (configuration not stated),·,–,–,–,·,–
CCCCCCN1C[C@H](n2cc(-c3ccc(F)cc3)nn2)[C@@H](O)C[C@@H]1c1ccc(C)cc1,–,·,?,11µM,–,?
COc1ccc(C)cc1NC(=O)NC1CC(=O)N(c2ccc3c(c2)OCCO3)C1 (configuration not stated),–,–,–,11.2µM,–,·
Nc1nc(-c2ccccc2)c(N=Nc2ccccc2Cl)s1,-66.9,·,?,–,-75.8,?
